Experimental data reported in PubChem BioAssay AID1159580 (chemical genetic matrix, 2015).
Several values for one entry are separate records, joined by “and”; a condition that tells them apart may be missing. Identical values can stand only once. About 2,000 (36%) of roughly 5,500 compounds were called active. Inconclusive results (about 18%) are left out. Cut-off read from the data, not from the text of the source: active = normalized growth mostly below about 0.91 (no sharp cut-off); inconclusive = no clear call, values can overlap the other calls; inactive = mostly above about 0.92. This is one part of the list.

Assay: chemical genetic growth profiling, strain panel (AID 1159580);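 note: tested at 20 µM; growth read once vehicle control cultures reached saturation at 30 °C; 1 = growth at the plate median or of vehicle wells; lower values mean less growth of the strain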
Settings: S. cerevisiae deletion strains, growth OD

Measured: normalized growth

CC1(C)S[C@@H]2C(N3C(=O)[C@@H](c4ccccc4)NC3(C)C)C(=O)N2[C@H]1C(=O)O (some centres not stated)
inactive: locus YAL021C, strain ccr4, hits give low values 1.03 | locus YAL026C, strain drs2, hits give low values 1.02 | locus YAL030W, strain snc1, hits give low values 1 | locus YBL061C, strain skt5, hits give low values 1.02 | locus YBR009C, strain hhf1, hits give low values 1.03 | locus YBR021W, strain FUR4, hits give low values 0.994 | locus YBR023C, strain chs3, hits give low values 1.04 | locus YBR171W, strain sec66, hits give low values 1.04 | locus YBR229C, strain ROT2, hits give low values 1.01 | locus YBR231C, strain swc5, hits give low values 0.975 | locus YBR279W, strain paf1, hits give low values 1.02 | locus YCL011C, strain gbp2, hits give low values 1.03 | locus YCL016C, strain dcc1, hits give low values 1.06 | locus YCL029C, strain bik1, hits give low values 1.02 | locus YCL061C, strain MRC1, hits give low values 1.03 | locus YCL069W, strain vba3, hits give low values 1.02 | locus YCR088W, strain abp1, hits give low values 1.02 | locus YDL005C, strain med2, hits give low values 1.02 | locus YDL035C, strain GPR1, hits give low values 1 | locus YDL040C, strain nat1, hits give low values 1.01 | locus YDL074C, strain BRE1, hits give low values 1.02 | locus YDL101C, strain DUN1, hits give low values 1.01 | locus YDL185W, strain tfp1, hits give low values 1.02 | locus YDL192W, strain arf1, hits give low values 1.03 | locus YDR001C, strain nth1, hits give low values 1.01 | locus YDR069C, strain doa4, hits give low values 0.977 | locus YDR101C, strain arx1, hits give low values 1.01 | locus YDR137W, strain rgp1, hits give low values 1.11 | locus YDR159W, strain sac3, hits give low values 0.958 | locus YDR162C, strain NBP2, hits give low values 1 | locus YDR195W, strain ref2 1.01 | locus YDR297W, strain sur2, hits give low values 0.98 | locus YDR318W, strain mcm21, hits give low values 1.02 | locus YDR334W, strain swr1, hits give low values 1.02 | locus YDR335W, strain msn5, hits give low values 0.989 | locus YDR388W, hits give low values 1.03 | locus YDR392W, strain spt3, hits give low values 0.952 | locus YDR502C, strain sam2, hits give low values 1.03 | locus YEL003W, strain gim4, hits give low values 1.02 | locus YEL037C, strain rad23, hits give low values 1.02 | locus YEL061C, strain CIN8 (second series), hits give low values 1.02 | locus YEL061C, strain CIN8, hits give low values 1.01 | locus YER015W, strain faa2, hits give low values 1 | locus YER016W, strain bim1, hits give low values 1.01 | locus YER110C, hits give low values 1.04 | locus YER111C, strain swi4, hits give low values 1.03 | locus YER155C, strain BEM2 (second series), hits give low values 0.975 | locus YER155C, strain BEM2, hits give low values 1 | locus YER167W, strain BCK2, hits give low values 1 | locus YFR010W, strain ubp6, hits give low values 1.03 | locus YGL078C, strain dbp3, hits give low values 1.03 | locus YGL086W, strain mad1, hits give low values 0.996 | locus YGL167C, strain pmr1, hits give low values 1.02 | locus YGL173C, strain kem1, hits give low values 1.03 | locus YGL227W, strain vid30, hits give low values 1.02 | locus YGL240W, strain doc1, hits give low values 0.972 | locus YGL248W, strain PDE1, hits give low values 1.01 | locus YGL253W, strain hxk2, hits give low values 1.02 | locus YGR078C, strain PAC10, hits give low values 1 | locus YGR135W, strain pre9, hits give low values 1.04 | locus YGR252W, strain gcn5, hits give low values 1.01 | locus YHR013C, strain ard1, hits give low values 1.06 | locus YHR027C, strain rpn1, hits give low values 1.02 | locus YHR030C, strain SLT2, hits give low values 1.01 and 0.988 | locus YHR079C, strain IRE1 (second series), hits give low values 1.02 | locus YHR079C, strain IRE1, hits give low values 0.979 | locus YHR094C, strain hxt1, hits give low values 1.03 | locus YHR129C, strain ARP1, hits give low values 0.995 | locus YHR142W, strain chs7, hits give low values 1.05 | locus YHR200W, strain rpn10, hits give low values 1.03 | locus YIL066C, strain RNR3, hits give low values 1 | locus YIL073C, strain SPO22, hits give low values 1.06 | locus YIL125W, strain kgd1, hits give low values 1.02 | locus YIR030C, strain dcg1, hits give low values 1.03 | locus YJL092W, strain hpr5, hits give low values 1.02 | locus YJL095W, strain BCK1 (second series), hits give low values 0.987 | locus YJL095W, strain BCK1, hits give low values 1.02 and 0.98 | locus YJL115W, strain asf1, hits give low values 1.02 | locus YJL129C, strain trk1, hits give low values 1.04 | locus YJL134W, strain LCB3, hits give low values 1.01 | locus YJL154C, strain vps35, hits give low values 1.02 | locus YJL164C, strain tpk1, hits give low values 1.04 | locus YJL166W, strain qcr8, hits give low values 1.02 | locus YJL168C, strain set2, hits give low values 1.03 | locus YJL187C, strain SWE1 (second series), hits give low values 1 | locus YJL187C, strain SWE1, hits give low values 0.974 | locus YJR066W, strain TOR1, hits give low values 0.944 | locus YKL009W, strain mrt4, hits give low values 0.99 | locus YKL068W, hits give low values 1.01 | locus YKL085W, strain MDH1 (second series), hits give low values 1.02 | locus YKL085W, strain MDH1, hits give low values 1.02 | locus YKL160W, strain elf1, hits give low values 1.05 | locus YKR001C, strain vps1, hits give low values 1.04 | locus YKR026C, strain gcn3, hits give low values 1.02 | locus YKR091W, strain srl3, hits give low values 1.02 | locus YLL001W, strain dnm1, hits give low values 1.04 | locus YLL026W, hits give low values 1.02 | locus YLL041C, strain sdh2, hits give low values 1 | locus YLR027C, strain aat2, hits give low values 1 | locus YLR039C, strain RIC1, hits give low values 1.03 | locus YLR058C, strain SHM2, hits give low values 1.01 | locus YLR102C, strain apc9, hits give low values 1.03 | locus YLR113W, strain HOG1, hits give low values 1 | locus YLR221C, strain rsa3, hits give low values 1.03 | locus YLR258W, strain gsy2, hits give low values 0.999 | locus YLR262C, strain YPT6 (second series), hits give low values 1.11 | locus YLR262C, strain YPT6, hits give low values 1.05 | locus YLR268W, strain sec22, hits give low values 1.02 | locus YLR320W, strain mms22, hits give low values 1.08 | locus YLR330W, strain CHS5, hits give low values 1 | locus YLR342W, strain FKS1 (second series), hits give low values 0.997 | locus YLR342W, strain FKS1, hits give low values 1.03 | locus YLR357W, strain rsc2, hits give low values 1.01 | locus YLR370C, strain arc18, hits give low values 1 | locus YLR371W, strain rom2, hits give low values 1.01 | locus YLR384C, strain iki3, hits give low values 1.02 | locus YLR418C, strain cdc73, hits give low values 1.03 | locus YML016C, strain PPZ1, hits give low values 1.01 | locus YML032C, strain rad52, hits give low values 1.02 | locus YML120C, strain ndi1, hits give low values 1.05 | locus YML124C, strain tub3, hits give low values 1.02 | locus YMR058W, strain fet3, hits give low values 1.01 | locus YMR078C, strain ctf18, hits give low values 1.03 | locus YMR125W, strain sto1, hits give low values 1.03 | locus YMR129W, hits give low values 1.02 | locus YMR205C, strain PFK2, hits give low values 0.992 | locus YMR223W, strain ubp8, hits give low values 1.04 | locus YMR231W, strain pep5, hits give low values 1.02 | locus YMR263W, strain SAP30, hits give low values 1 | locus YMR307W, strain GAS1, hits give low values 1.01 | locus YNL067W, strain RPL9B, hits give low values 1.01 | locus YNL071W, strain lat1, hits give low values 1.03 | locus YNL183C, strain NPR1, hits give low values 0.95 | locus YNL209W, strain ssb2, hits give low values 1.02 | locus YNL233W, strain BNI4, hits give low values 1 | locus YNL248C, strain rpa49, hits give low values 1.03 | locus YNL250W, strain rad50, hits give low values 1.05 | locus YNL271C, strain bni1, hits give low values 1.04 | locus YNL298W, strain CLA4, hits give low values 1.04 | locus YNL307C, strain MCK1, hits give low values 1.03 | locus YNL322C, strain KRE1 (second series), hits give low values 1.05 | locus YNL322C, strain KRE1, hits give low values 1 | locus YNR049C, strain mso1, hits give low values 0.993 | locus YNR052C, strain pop2, hits give low values 1.02 | locus YOL006C, strain TOP1, hits give low values 1.03 | locus YOL012C, strain htz1 0.716 | locus YOL147C, strain pex11, hits give low values 1.03 | locus YOR001W, strain rrp6, hits give low values 1.01 | locus YOR061W, strain CKA2, hits give low values 1.01 | locus YOR069W, strain VPS5, hits give low values 1 | locus YOR070C, strain gyp1, hits give low values 1.03 | locus YOR080W, strain dia2, hits give low values 1.05 | locus YOR083W, strain WHI5, hits give low values 1.03 | locus YOR106W, strain vam3, hits give low values 1.02 | locus YOR136W, strain idh2, hits give low values 1.03 | locus YOR144C, strain elg1, hits give low values 1.02 | locus YOR184W, strain ser1, hits give low values 1.05 | locus YOR231W, strain MKK1, hits give low values 0.997 | locus YOR265W, strain rbl2, hits give low values 1.03 | locus YOR270C, strain vph1, hits give low values 1.08 | locus YOR290C, strain snf2, hits give low values 0.962 | locus YOR316C, strain cot1, hits give low values 1.03 | locus YPL051W, strain arl3, hits give low values 1.04 | locus YPL078C, strain atp4, hits give low values 1.03 | locus YPL106C, strain sse1, hits give low values 1.01 | locus YPL240C, strain hsp82, hits give low values 0.985 | locus YPL256C, strain CLN2, hits give low values 0.982 | locus YPR119W, strain clb2, hits give low values 1.03 | locus YPR141C, strain kar3, hits give low values 1.03 | locus YPR163C, strain tif3, hits give low values 1.04 | locus YPR167C, strain met16, hits give low values 1.02 | strain wtn01, hits give low values 1.04
